# Cardio protect: myocardial damage modulation in H9c2 cells. H9c2 cardiomyocytes, H2O2 injury protection, ATPLite, 2 h. protection from H2O2 cell death, % at 20 µM. 0.63% of 360,000 active. AID 588492;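 active = compounds giving at least 50% protection of heart cells from peroxide-induced death in the single-dose screen, raw or plate-pattern-corrected value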;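 also: 0% = DMSO wells with peroxide and 100% = DMSO wells without peroxide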
# Myeloid diff MLP: myeloid differentiation induction; 1% of 360,000 active; ER-HoxA9 myeloid progenitors, lysozyme-GFP differentiation, flow cytometry; AID 624256; calls only at 10 µM;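 active = normalized GFP-positive differentiation at or above the plate's own cutoff, the solvent-only control mean plus 3 SD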;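 also: cells exposed to compound for four days before flow analysis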
# MIN6 prolif: inducers of beta-cell replication in MIN6 cells; MIN6 cells proliferation, ATPlite luminescence, 48 h; cells starved in 0.2% serum; 100% = growth in 10% serum; AID 2380; 0.29% of 330,000 active; proliferation, % at 10 µM;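 active = compounds whose signal lies at least 3.5 SD above the mean of all wells on their plate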;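 also: 0% = DMSO-treated cells in low-serum medium and 100% = 10% serum control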
# ABCB6 inh 2: inhibitors of human ABC transporter ABCB6; Q9NP58; 0.19% of 360,000 active; fluorescence ratio to DMSO, % at 10 µM; K562-ABCB6 porphyrin accumulation, flow cytometry, 1 h; stronger effect = lower value;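 active = fluorescence ratio to DMSO below 75%, the collection mean minus 3 SD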;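 also: signal is porphyrin accumulated inside mitochondria; 100% equals median channel fluorescence of DMSO control wells; lower ratio means ABCB6 inhibition with less porphyrin fluorescence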
# Target sequence (Q9NP58 whole entry, looked up): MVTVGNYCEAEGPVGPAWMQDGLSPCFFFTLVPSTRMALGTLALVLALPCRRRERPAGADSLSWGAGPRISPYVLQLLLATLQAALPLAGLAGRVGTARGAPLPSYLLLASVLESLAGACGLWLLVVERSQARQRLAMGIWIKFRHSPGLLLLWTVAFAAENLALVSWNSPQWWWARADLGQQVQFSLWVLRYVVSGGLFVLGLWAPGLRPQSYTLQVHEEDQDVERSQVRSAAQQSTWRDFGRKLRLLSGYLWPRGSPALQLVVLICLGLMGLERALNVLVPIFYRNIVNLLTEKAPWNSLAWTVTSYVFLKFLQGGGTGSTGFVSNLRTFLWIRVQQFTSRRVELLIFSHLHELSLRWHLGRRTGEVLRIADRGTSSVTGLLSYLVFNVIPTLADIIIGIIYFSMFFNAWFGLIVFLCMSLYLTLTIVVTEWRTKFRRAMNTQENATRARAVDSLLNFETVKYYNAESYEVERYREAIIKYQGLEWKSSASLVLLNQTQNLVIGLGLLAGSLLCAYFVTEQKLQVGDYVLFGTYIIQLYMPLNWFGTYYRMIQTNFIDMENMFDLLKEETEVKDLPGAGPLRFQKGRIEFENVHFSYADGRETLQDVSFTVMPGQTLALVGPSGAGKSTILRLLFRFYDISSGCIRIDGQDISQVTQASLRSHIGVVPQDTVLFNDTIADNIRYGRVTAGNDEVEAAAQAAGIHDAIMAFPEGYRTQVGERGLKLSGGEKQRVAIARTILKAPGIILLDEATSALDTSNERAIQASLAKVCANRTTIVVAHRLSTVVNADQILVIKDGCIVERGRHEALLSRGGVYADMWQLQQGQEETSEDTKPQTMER
# hiPSC survival: hiPSC single-cell survival enhancement; ATPlite luminescence; 100% = ROCK inhibitor wells, 0% = DMSO; AID 602274; survival enhancement, % at 20 µM; 0.044% of 360,000 active; in the data active = survival enhancement above about 18%;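 also: cells exposed to compounds for 16 hours before the ATP read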
# The depositor's hits bear a star; i = inactive; ? = inconclusive; . = no result given; + = active, no number. Rows were chosen to be rich in hits. Some 2.2% of all compounds tested hit in one or more screens of this group.
SMILES,Cardio protect,Myeloid diff MLP,MIN6 prolif,ABCB6 inh 2,hiPSC survival
CCn1c(SC(C)C(=O)Nc2ccc(N3CCOCC3)cc2)nnc1C1CC1 (centres undefined),-2,i,-2,97,1
COc1ccc(NC(=O)C2CCCN2c2nn3c(=O)cc(C)nc3s2)cc1 (centres undefined),-3,i,-1,104,4
COc1cccc(NC(=O)CN(C)C(=O)CCCc2nc3ccccc3c(=O)[nH]2)c1,64*,i,4,94,-1
CCOc1ccc(OCC)c(NC(=O)C2CCN(c3nn4c(=O)cc(C)nc4s3)CC2)c1,8,i,-5,96,4
CCCn1nc([N+](=O)[O-])c(C(C#N)c2nc3ccccc3o2)c(Cl)c1=O (centres undefined),-12,i,-7,99,-1
CCSC1=N/C(=C\c2ccc3c(c2)OCO3)C(=O)S1,11,i,0,80,4
CC(=O)Nc1ccccc1C(=O)C(=O)Nc1ccc(C(=O)NCC2CCCO2)cc1 (centres undefined),5,+,-4,106,1
CC(C)(C)N1CC(OC(N)=O)C1,1,+,-5,112,0
Cc1nc(-c2ccc(F)cc2)c(CC(=O)N2CCN(S(=O)(=O)c3cccc([N+](=O)[O-])c3)CC2)s1,0,+,-4,226,0
O=C(Nc1ccc(S(=O)(=O)N2CCCCC2)cc1)c1ccc(=O)[nH]c1,4,i,2,104,0
O=C(O)CN(CC(=O)O)CC(=O)O,4,+,.,105,-1
COc1ccc(-c2cc(C(=O)NNC3=NCCC3)c3c(C)nn(-c4ccccc4)c3n2)cc1,84*,i,-6,99,0
O=C(COc1ccc(S(=O)(=O)N2CCCCC2)cc1Cl)N1CCCC1,-1,+,-1,171,0
Cc1cc(C(=O)N/N=C/c2cc(Br)ccc2OC(=O)c2ccccc2)n[nH]1,56*,?,-3,100,1
CCn1c(=O)cc(OCC(=O)Nc2ccccc2C#N)c2ccccc21,60*,i,2,98,0
FC(F)(F)c1cccc(NC(=S)NC2CCCC2)c1,-12,i,0,75,-1
COc1cc(/C=N/N(C)C)cc(Br)c1O,-3,i,-3,94,0
O=C(CCc1nc2ccccc2c(=O)[nH]1)N1CCN(S(=O)(=O)c2ccccc2Br)CC1,71*,i,-2,92,0
CCOc1[nH]n(-c2ccccc2)c(=O)c1C=NCC(=O)OC,6,i,-4,92,0
N#CCC(=O)N/N=C/c1ccc(OC2CSC2)cc1,-4,i,-3,97,3
CCOC(=O)c1c(NC(=O)c2cccs2)sc(C(=O)N(C)C)c1C,17,i,1,104,1
CCCc1cc(=O)oc2cc(OCc3cc(OC)c(OC)c(OC)c3)c(Cl)cc12,-20,i,0,98,2
CC1CC(=O)NN=C1c1cccs1 (centres undefined),2,i,-2,100,0
COC(=O)C1=C(C)NC(C)=C(C(=O)OC)C1c1ccc(-c2cccc([N+](=O)[O-])c2)o1,4,i,-3,100,0
O=C(c1cc(=O)[nH]c2ccccc12)N1CCN(S(=O)(=O)c2ccc(Cl)cc2)CC1,88*,i,1,93,1
SMILES,Cardio protect,Myeloid diff MLP,MIN6 prolif,ABCB6 inh 2,hiPSC survival
CCOC(=O)CCC(=O)O[C@H]1[C@H](O[C@@H]2[C@@H](C)[C@H](O[C@H]3C[C@@](C)(OC)[C@@H](O)[C@H](C)O3)[C@@H](C)C(=O)O[C@H](CC)[C@@](C)(O)[C@H](O)[C@@H](C)C(=O)[C@H](C)C[C@@]2(C)O)O[C@H](C)C[C@@H]1N(C)C,10,+,.,676,0
COCc1cc(=O)n2[nH]c(SCc3ccccc3)nc2n1,2,i,-2,113,-2
Cc1cc(C)c2cc(C#N)c(N3CCCN(C(=O)c4cnccn4)CC3)nc2c1,16,+,0,110,-1
Oc1ccc2sc(-c3ccccc3O)c(-c3ccc(OCCN4CCCCC4)cc3)c2c1,.,i,.,95,-1
COc1ccc(C(=O)OCC(=O)N(C)C2CCS(=O)(=O)C2)cc1S(=O)(=O)N1CCCc2ccccc21 (centres undefined),5,i,-1,100,1
N/C(=N\OS(=O)(=O)c1ccc(Br)cc1)c1ccncc1,-2,i,-3,63*,0
CC1CCCN(Cc2nc3c(c(=O)n(C)c(=O)n3C)n2CCCc2ccccc2)C1 (centres undefined),55*,i,0,118,-2
CCn1c(CSc2nc3ccccc3s2)nnc1SCC(=O)c1ccc(Cl)cc1,-21,i,-3,99,-1
O=C(O)CNC(=O)c1ccc(OC(F)F)cc1,2,i,-1,100,-1
O=C(O)c1nn(CCOc2ccc(Br)cc2)c(=O)c2ccccc12,55*,?,0,93,0
O=c1c2[nH]c3ccc(F)cc3c2nc2n1CCCS2,-3,i,6,83,-1
COc1ccc(CNC(=O)COc2ccc(C)nc2[N+](=O)[O-])cc1,1,i,0,90,0
COc1ccc(C)cc1Nc1n[n+](-c2ccccc2)c(-c2cc([N+](=O)[O-])cc(OC)c2O)s1,2,+,-3,474,1
Cn1c(=O)n(CCc2ccccc2)c(=O)c2c1nc1n2CCN1Cc1ccco1,98*,i,-2,96,2
COc1ccccc1N1N=C(c2ccc([N+](=O)[O-])cc2)CC1c1ccccc1 (centres undefined),-3,+,-3,.,1
Nc1ccc(C(=O)NCC(=O)O)cc1,-7,+,0,101,4
CCc1ccccc1SCc1noc(C(=O)NCC2CCCO2)c1C(=O)O (centres undefined),-2,i,-2,101,0
COc1ccccc1CC(NC(C)=O)C(=O)NC1CCN(C(=O)Nc2cccc(F)c2)CC1 (centres undefined),2,.,-3,95,1
Cc1nnc2n(-c3ccccc3)c(=O)c3c4c(sc3n12)COC(C)(C)C4,5,i,-1,98,5
N=c1c2c(-c3ccccc3)c(-c3ccccc3)oc2ncn1CCN1CCOCC1,28,i,-5,97,3

# Source: PubChem
